# PI5P4K alpha inh – qHTS for Inhibitors of phosphatidylinositol 5-phosphate 4-kinase (PI5P4K). Phosphatidylinositol 5-phosphate 4-kinase type-2 alpha (Homo sapiens), P48426. PI5P4Kalpha enzyme, ADP-Glo luminescence, 60 min; stronger effect = lower value. max response, %. 1.2% of 330,000 active; active means max response of -50% or lower; inconclusive means between -30% and -50%; inactive means -30% or higher; further: value at the top dose of about 77 µM
#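 ADP-Glo luminescence end-point after a 60 min room-temperature kinase reaction. PI5P4Kalpha and substrate in HEPES pH 7.4 buffer with EGTA, 0.1% CHAPS and 5% DMSO; ATP at 5 microM final.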
# FEN1 inhibitor – qHTS Assay for the Inhibitors of Human Flap endonuclease 1 (FEN1) | P39748 | Recombinant FEN1 flap cleavage, fluorescence, 15 min | Potency, µM (highest dose often 114 µM), hits mostly inhibitors | 0.35% of 390,000 active; further: nearly all actives have a fitted effect of over 65% in size
#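 Quantitative HTS format: each compound was titrated, incubated with 10 nM nuclease for 15 min at room temperature, then challenged with flap substrate at 50 nM final. Signal change over 15 min gave concentration–effect curves.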
# Pol iota inh – qHTS for Inhibitors of Polymerase Iota | DNA polymerase iota (Homo sapiens), Q9UNA4 | Pol iota fluorescent replication assay, 10 min | Potency, µM (highest dose often 115 µM), actives largely listed as inhibitors | 1% of 390,000 active
#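 Pol iota at 10 nM preincubated 15 min with compounds at room temperature; reaction started with fluorescent substrate, 50 nM final. Fluorescence read kinetically at 0 and 10 min; buffer-only wells as negative control.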
# Pol beta inh – qHTS Assay for Inhibitors of DNA Polymerase Beta; Pol beta primer extension/strand displacement, fluorescence kinetic; P06746; 1.3% of 340,000 active; AID 485314, 2010; Potency, µM (doses to about 114 µM), usual class: inhibitors
#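 Reaction started by 50 nM substrate onto compound-treated Pol beta (10 nM, 15 min preincubation, room temperature); plates read at 0 min and 10 min. Normalized concentration-effect data fitted by four-parameter Hill equation.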
# POLK inh – qHTS for Inhibitors of Polymerase Kappa. DNA polymerase kappa (Homo sapiens), Q9UBT6. purified Pol kappa, fluorescent DNA synthesis assay, 10 min. Potency, µM (series often up to 107 µM), most hits filed as inhibitors. 0.53% of 400,000 active. AID 588579, 2011
# Target sequence (Q9UBT6 whole entry, looked up): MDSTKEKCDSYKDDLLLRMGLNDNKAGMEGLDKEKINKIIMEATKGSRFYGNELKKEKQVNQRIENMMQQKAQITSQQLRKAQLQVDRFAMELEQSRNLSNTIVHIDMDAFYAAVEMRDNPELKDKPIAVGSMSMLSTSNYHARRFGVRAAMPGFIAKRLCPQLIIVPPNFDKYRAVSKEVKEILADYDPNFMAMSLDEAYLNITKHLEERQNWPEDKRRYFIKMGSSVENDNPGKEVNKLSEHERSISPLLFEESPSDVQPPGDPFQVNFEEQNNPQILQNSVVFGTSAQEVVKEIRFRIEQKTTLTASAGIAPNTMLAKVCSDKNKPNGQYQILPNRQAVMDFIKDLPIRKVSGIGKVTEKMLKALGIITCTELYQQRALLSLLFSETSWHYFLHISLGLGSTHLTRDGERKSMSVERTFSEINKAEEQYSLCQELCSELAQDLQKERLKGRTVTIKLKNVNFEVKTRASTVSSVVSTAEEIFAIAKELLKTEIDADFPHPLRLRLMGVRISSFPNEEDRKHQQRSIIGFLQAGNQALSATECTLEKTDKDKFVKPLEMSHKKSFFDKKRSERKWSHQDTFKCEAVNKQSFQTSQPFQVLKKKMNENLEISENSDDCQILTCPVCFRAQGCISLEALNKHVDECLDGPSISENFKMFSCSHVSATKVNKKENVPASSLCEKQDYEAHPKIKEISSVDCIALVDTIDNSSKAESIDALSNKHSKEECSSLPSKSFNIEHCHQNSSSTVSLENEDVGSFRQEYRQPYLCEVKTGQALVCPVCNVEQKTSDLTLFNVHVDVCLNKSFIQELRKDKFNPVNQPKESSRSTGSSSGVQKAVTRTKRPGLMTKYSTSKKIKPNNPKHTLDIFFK
#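 Kinetic fluorescence screen: compound preincubated 15 min RT with 10 nM enzyme; 50 nM substrate (final) initiates; reads at 0/10 min.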
# Pol eta inh – qHTS for Inhibitors of Polymerase Eta; Potency, µM (series often up to 114 µM), hits mostly inhibitors; DNA polymerase eta (Homo sapiens), Q9Y253; recombinant Pol eta, fluorescent DNA replication assay; 1.2% of 390,000 active
#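 Pol eta (10 nM) was preincubated with compounds for 15 min at room temperature, after which fluorescent replication substrate (50 nM final) was added to start the reaction. Fluorescence was read kinetically at 0 and 10 min.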
# Numbers stand for hits; . = inactive; ? = inconclusive; / = no result given. Compounds with a hit are over-represented: about 2.8% of the library has one in this group of screens. Unless noted, the call rests on the fitted dose curve; in most records, active means well fitted curve in the direction sought with a large enough effect; inconclusive means small, poorly fitted or top-dose-only effect, or another doubt; inactive means no such curve, though single readings can be large; an effect the other way counts as inactive or inconclusive.
SMILES,PI5P4K alpha inh,FEN1 inhibitor,Pol iota inh,Pol beta inh,POLK inh,Pol eta inh
COc1ccc(-c2nnc(SCC(=O)N(C)Cc3ccccc3)o2)cc1OC,/,.,.,.,.,79µM
Cc1cccc(C)c1NC(=O)Cn1c(=O)n(Cc2ccc(C(=O)NCc3ccco3)cc2)c(=O)c2sccc21,/,.,45µM,45µM,.,/
COc1ccc(NC(=O)/C(=C\c2ccc(OC)c(OC)c2)NC(=O)c2ccco2)cc1,.,.,.,.,.,?
Cc1cc(C)nc(NC(=S)NC(=O)c2ccccc2F)n1,.,.,.,/,.,.
CC(C)=CCc1c(O)cc2oc3c(CC=C(C)C)c(O)c(O)c(CC=C(C)C)c3c(=O)c2c1O,?,.,?,45µM,79µM,40µM
Cc1ccc(CCNC(=O)CN2CCN(Cc3ccc(Cl)cc3)C2=O)cc1,/,.,.,.,.,.
N=C1SC(c2ccccc2)C(=O)N1c1ncc(Cc2ccccc2Cl)s1 (centres undefined),?,.,?,17.8µM,?,?
Cc1ccc2nccc(/C=C/c3ccc(N(C)C)cc3)c2c1,/,.,.,/,.,/
CCSc1nc(O)cc(=O)[nH]1,.,.,.,.,.,?
COc1ccc(-n2nc3c(N4CCC(C(=O)NCc5ccccc5C)CC4)nnc(C)c3c2C)cc1,.,.,?,79µM,.,.
CC(=O)c1ccc(-c2cnc3c(NC=O)cc(-c4ccc(N5CCN(C)CC5)cc4)cn23)cc1,-50.9,/,/,/,/,/
O=[N+]([O-])c1ccc(O)c(/C=N/NC(=S)Nc2ccc(Cl)cc2Cl)c1,-66,.,?,.,?,.
Cc1cc(NC(=O)c2ccc(C#N)cc2)on1,.,.,.,.,.,.
CCCCC(CC)CN=C(N)NC(N)=NCCCCCCN=C(N)NC(N)=NCC(CC)CCCC (centres undefined),.,50µM,?,/,?,89µM
C#CCn1cc(/C=C2\NC(=O)NC2=O)c2ccccc21,.,.,?,35µM,?,?
COc1ccccc1OCCSc1nc2ccccc2n1CCC(=O)O,.,.,.,.,.,.
COc1ccc(C(=O)Nc2cccc(/C=C(\CCC(=O)O)c3nc4ccccc4s3)c2)cc1,-56,?,?,?,?,56µM
Cc1ccc(C(C)C)c(OCCSc2nc3ccccc3n2CC(O)CO)c1 (centres undefined),/,.,.,.,.,.
COc1ccc(-c2noc(C3CCCN(C(=O)c4ccc(F)cc4)C3)n2)cc1 (centres undefined),.,89.1µM,.,.,.,.
CC(=O)c1ccc2c(c1)C1C=CCC1C(c1ccncc1)N2 (centres undefined),.,.,32µM,?,.,?
Cc1ccccc1Nc1c(-c2ccc(Cl)s2)nc2c(C)cccn12,/,.,.,11.2µM,.,.
CCOC(=O)CNC(=O)Nc1nnc(-c2ccc(OCC)cc2)o1,.,.,.,79µM,.,.
COC(CNC(=O)c1ccc2c(c1)ncn2C1CCCCCC1)OC,.,.,.,.,.,.
COc1ccc(CC(=O)OCC(=O)Nc2ncc(Cl)cc2Cl)cc1OC,/,.,.,.,.,.
Cc1noc(C)c1C(=O)N1CCC[C@@]2(CCN(c3cccc(-c4ccccc4)c3)C2)C1,/,/,/,/,.,/
SMILES,PI5P4K alpha inh,FEN1 inhibitor,Pol iota inh,Pol beta inh,POLK inh,Pol eta inh
O=C(O)c1ccc2c(=O)n3c(nc2c1)/C(=C/c1ccc(F)cc1)CC3,.,.,.,.,.,.
Cc1ccc(NC(=O)C2CCCN2S(=O)(=O)c2ccc3nc(-c4ccccc4)[nH]c3c2)cc1F (centres undefined),/,.,?,?,?,79µM
Cc1ccc(C(C[N+](=O)[O-])c2c(C)[nH]n(-c3ccccc3)c2=O)cc1 (centres undefined),.,.,1.12µM,.,.,.
CCCC(=O)Oc1c(Sc2ccc(Cl)cc2)c(C)nn1-c1ccccc1,/,.,25.1µM,.,.,.
CN(C)CCn1c(SCc2ccccc2C#N)nc2c(sc3ccccc32)c1=O,.,.,.,.,.,.
Cc1cccc(OC(=O)c2cc(-c3ccc4c(c3)OCCO4)on2)c1,/,.,.,.,.,.
Cc1ccccc1C(=O)Nc1ccc2c(c1)OCCO2,.,.,?,.,.,.

# Screens deposited in PubChem by National Center for Advancing Translational Sciences (NCATS).
